Read-out in test [1]: Interferon-gamma inducible Protein 10 (IP10), CXCL10 (gene 3627)
The test can be described thus: BSK_hDFCGF_IP10: BioMAP Diversity Plus: hDFCGF Assay for Interferon-gamma inducible Protein 10 (IP10) Biomarker Activity (AID 2283053). As to conditions: primary human foreskin fibroblasts; actives raise or lower the signal. An outline of the steps: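 ELISA quantification of IP-10 after a 24 h chemical exposure of human dermal foreskin fibroblast primary cultures. Both increases and decreases versus DMSO fitted.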

Read-out in test [2]: Urokinase-type plasminogen activator receptor (uPAR), PLAUR (gene 5329)
The test can be described thus: BSK_CASM3C_uPAR: BioMAP Diversity Plus: CASM3C Assay for Urokinase-type plasminogen activator receptor (uPAR) Biomarker Activity (AID 2283054).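 Also: cell-surface uPAR protein level quantified by ELISA.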 The settings on record: primary human coronary artery smooth muscle cells; actives raise or lower the signal.

Read-out in test [3]: Vascular cell adhesion molecule 1 (VCAM1), VCAM1 (gene 7412)
Kind of test: BSK_CASM3C_VCAM1: BioMAP Diversity Plus: CASM3C Assay for Vascular cell adhesion molecule 1 (VCAM1) Biomarker Activity (AID 2283055).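 Also: VCAM-1 protein level quantified by ELISA on the cells.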 The settings on record: primary human coronary artery smooth muscle cells; actives raise or lower the signal.

Read-out in test [4]: Collagen III, COL3A1 (gene 1281)
The test can be described thus: BSK_hDFCGF_CollagenIII: BioMAP Diversity Plus: hDFCGF Assay for Collagen III Biomarker Activity (AID 2283056). The settings on record: primary human foreskin fibroblasts; actives raise or lower the signal. An outline of the steps: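 Human foreskin primary fibroblasts were exposed to test chemicals for 24 h, after which collagen III was quantified by ELISA. Activity was fitted bidirectionally against DMSO as negative control and baseline.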

Test [5] in a line: BSK_hDFCGF_Proliferation: Cell Proliferation Assessment in the BioMAP Diversity Plus: hDFCGF Assay (AID 2283059).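 Also: curves fitted for both rise and fall of signal versus DMSO baseline.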 As to conditions: primary human foreskin fibroblasts. A digest of the protocol:
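Primary human foreskin fibroblasts, sub-confluent; […]; 10% TCA fix, 0.1% SRB stain, A560 total protein. Gain/loss fitted bidirectionally vs DMSO control.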

Read-out in test [6]: Macrophage colony-stimulating factor (MCSF), CSF1 (gene 1435)
Kind of test: BSK_hDFCGF_MCSF: BioMAP Diversity Plus: hDFCGF Assay for Macrophage colony-stimulating factor (MCSF) Biomarker Activity (AID 2283060). As to conditions: primary human foreskin fibroblasts; actives raise or lower the signal. A digest of the protocol: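 Human foreskin primary fibroblasts were treated with test chemical for 24 h, and M-CSF was then measured by ELISA. Data were fitted bidirectionally against DMSO as the negative control and activity baseline.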

The nature of test [7]: BSK_hDFCGF_SRB: Viability Assessment in the BioMAP Diversity Plus: hDFCGF Assay (AID 2283061).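 Also: cells exposed to compound for 24 h before the read.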 As to conditions: primary human foreskin fibroblasts. A digest of the protocol:
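Human foreskin primary fibroblasts were treated with compound and assessed 24 h after dosing. Total protein was measured by sulforhodamine B staining (0.1% SRB after 10% TCA fixation, 560 nm read) as a cytotoxicity marker, with bidirectional fitting against DMSO baseline.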

Read-out in test [8]: TIMP metallopeptidase inhibitor 1 (TIMP1), TIMP1 (gene 7076)
The test can be described thus: BSK_hDFCGF_TIMP1: BioMAP Diversity Plus: hDFCGF Assay for TIMP metallopeptidase inhibitor 1 (TIMP1) Biomarker Activity (AID 2283062). The settings on record: primary human foreskin fibroblasts; actives raise or lower the signal. A digest of the protocol: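 Primary human foreskin fibroblasts in the hDFCGF system were dosed with compound for 24 h, then TIMP-1 was measured by ELISA. Activity was fitted bidirectionally relative to DMSO control; parallel SRB staining assessed cytotoxicity.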

Read-out in test [9]: Monokine induced gamma interferon (MIG), CXCL9 (gene 4283)
The test can be described thus: BSK_hDFCGF_MIG: BioMAP Diversity Plus: hDFCGF Assay for Monokine induced gamma interferon (MIG) Biomarker Activity (AID 2283063). The settings on record: primary human foreskin fibroblasts; actives raise or lower the signal. A digest of the protocol: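 ELISA read-out of MIG from primary human dermal fibroblasts 24 h post-dosing. Gain or loss of signal fitted bidirectionally, DMSO as baseline.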

Read-out in test [10]: Matrix Metallopeptidase 1 (MMP1), MMP1 (gene 4312)
The test can be described thus: BSK_hDFCGF_MMP1: BioMAP Diversity Plus: hDFCGF Assay for Matrix Metallopeptidase 1 (MMP1) Biomarker Activity (AID 2283064). The settings on record: primary human foreskin fibroblasts; actives raise or lower the signal. A digest of the protocol: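 ELISA read-out of MMP1 from human foreskin fibroblasts (primary skin cells), 24 h post-dose. Gain or loss of signal was fitted bidirectionally versus DMSO negative control; cytotoxicity was checked by SRB in parallel cultures.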

Read-out in test [11]: Vascular cell adhesion molecule 1 (VCAM1), VCAM1 (gene 7412)
Kind of test: BSK_hDFCGF_VCAM1: BioMAP Diversity Plus: hDFCGF Assay for Vascular cell adhesion molecule 1 (VCAM1) Biomarker Activity (AID 2283065).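 As to AC50: VCAM-1 protein level quantified by ELISA after 24 h chemical exposure.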 The settings on record: primary human foreskin fibroblasts; actives raise or lower the signal. An outline of the steps: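 Primary human foreskin fibroblasts (hDFCGF system) were dosed with chemical and VCAM-1 was measured by ELISA 24 h later. Bidirectional curve fitting used DMSO as negative control and activity baseline.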

Read-out in test [12]: Plasminogen activator inhibitor-1 (PAI1), SERPINE1 (gene 5054)
Kind of test: BSK_hDFCGF_PAI1: BioMAP Diversity Plus: hDFCGF Assay for Plasminogen activator inhibitor-1 (PAI1) Biomarker Activity (AID 2283066). The settings on record: primary human foreskin fibroblasts; actives raise or lower the signal. A digest of the protocol: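 PAI-1 levels in human dermal foreskin fibroblasts were quantified by ELISA 24 h after dosing, with gain or loss analysed against DMSO. Overt cytotoxicity was checked by sulforhodamine B total-protein staining in parallel cultures.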

Read-out in test [13]: Intercellular Adhesion Molecule 1 (ICAM1), ICAM1 (gene 3383)
Kind of test: BSK_KF3CT_ICAM1: BioMAP Diversity Plus: KF3CT Assay for Intercellular Adhesion Molecule 1 (ICAM1) Biomarker Activity (AID 2283067). As to conditions: primary human keratinocytes with fibroblasts; actives raise or lower the signal. A digest of the protocol: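 Human keratinocyte plus foreskin fibroblast primary co-culture was exposed to chemical for 24 h. ICAM-1 was then quantified by ELISA, and the data were fit bidirectionally against DMSO as the negative control and baseline.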

Read-out in test [14]: Interferon-gamma inducible Protein 10 (IP10), CXCL10 (gene 3627)
Kind of test: BSK_KF3CT_IP10: BioMAP Diversity Plus: KF3CT Assay for Interferon-gamma inducible Protein 10 (IP10) Biomarker Activity (AID 2283068). The settings on record: primary human keratinocytes with fibroblasts; actives raise or lower the signal. A digest of the protocol:
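In a primary skin co-culture of keratinocytes and fibroblasts, IP-10 is quantified by ELISA at 24 h after dosing. SRB staining of parallel wells monitors overt toxicity. Curves are fitted both directions against DMSO.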

The nature of test [15]: BSK_KF3CT_SRB: Viability Assessment in the BioMAP Diversity Plus: KF3CT Assay (AID 2283069).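 Also: fitted for both signal gain and loss against DMSO baseline.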 As to conditions: primary human keratinocytes with fibroblasts. A digest of the protocol:
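SRB read-out at 560 nm (0.1% stain, TCA-fixed cells) gauges overt cytotoxicity in a human skin keratinocyte–fibroblast co-culture 24 h post-dosing. Signal change was fitted bidirectionally relative to DMSO control.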

Read-out in test [16]: Interleukin-1 alpha (IL1a), IL1A (gene 3552)
The test can be described thus: BSK_KF3CT_IL1a: BioMAP Diversity Plus: KF3CT Assay for Interleukin-1 alpha (IL1a) Biomarker Activity (AID 2283070). As to conditions: primary human keratinocytes with fibroblasts; actives raise or lower the signal. An outline of the steps:
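Primary skin co-culture (keratinocytes, foreskin fibroblasts), 24 h exposure; ELISA for IL-1a; bidirectional curve fit vs DMSO.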

Read-out in test [17]: TIMP metallopeptidase inhibitor 2 (TIMP2), TIMP2 (gene 7077)
Kind of test: BSK_KF3CT_TIMP2: BioMAP Diversity Plus: KF3CT Assay for TIMP metallopeptidase inhibitor 2 (TIMP2) Biomarker Activity (AID 2283071). As to conditions: primary human keratinocytes with fibroblasts; actives raise or lower the signal. An outline of the steps:
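TIMP-2 measured by ELISA at 24 h in human keratinocyte/fibroblast primary co-cultures exposed to chemicals. Both increases and decreases were fitted against DMSO. Parallel cultures were stained with SRB for total protein as an overt-cytotoxicity check.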

Read-out in test [18]: Transforming growth factor beta 1 (TGFb1), TGFB1 (gene 7040)
Kind of test: BSK_KF3CT_TGFb1: BioMAP Diversity Plus: KF3CT Assay for Transforming growth factor beta 1 (TGFb1) Biomarker Activity (AID 2283072). As to conditions: primary human keratinocytes with fibroblasts; actives raise or lower the signal. A digest of the protocol: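 ELISA quantifies TGF-b1 at 24 h post-dose in a primary human skin co-culture of keratinocytes and fibroblasts, with gain or loss judged against DMSO. Parallel SRB total-protein staining flags overt cytotoxicity.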

Read-out in test [19]: Epidermal growth factor receptor (EGFR), EGFR (gene 1956)
Kind of test: BSK_hDFCGF_EGFR: BioMAP Diversity Plus: hDFCGF Assay for Epidermal growth factor receptor (EGFR) Biomarker Activity (AID 2283057). The settings on record: primary human foreskin fibroblasts; actives raise or lower the signal. An outline of the steps: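 EGFR levels by ELISA in human dermal fibroblast cultures, 24 h post-treatment, fitted bidirectionally versus DMSO. Parallel wells stained with sulforhodamine B to detect overt cytotoxicity.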

Calls of active or inactive are those of the source. The calls were made as follows: active = hit-call score of the fitted dose curve at least 0.9, where 1 is the maximum; inactive = score below 0.9.

Among the data in PubChem BioAssay (EPA / NIEHS) are outcome and AC50 values, retold here.

The term AC50 denotes the concentration at which the activity in the assay is half-maximal.

Consider `Oc1c(I)cc(I)cc1I`, for which the result in [1], in test [3], in test [6], in test [8], in test [9] and in [10] was inactive. Further, the outcome in test [11] and in test [15] was inactive. Further, the AC50 in test [2] is 191 nM (active); in [4], 4.24 µM (active); in test [5], 8030 nM (active); in [7] it was 20 µM (active); in test [12], 11.5 µM (active); in test [13] it was 20 µM (active). Also, the AC50 was 23 µM (active) in [14], 27.7 µM (active) in [16], 17 µM (active) in test [17] and 7.06 µM (active) in test [18].
For the molecule `CC(C)(C)c1cc(O)ccc1O`, in test [2], the result was inactive. Also, the AC50 in [3] is 23.7 µM (active); in test [4], 5.6 µM (active); in test [19] it was 5.78 µM (active); in [5], 472 nM (active); in [6] it was 5.23 µM (active); in test [7], 4.07 µM (active). The concentration at half-maximal activity (AC50) was 4.45 µM (active) in test [8]; 4.42 µM (active) in test [9]; 6.21 µM (active) in [10]; 3.31 µM (active) in [11]; 5.24 µM (active) in test [12]; 30.8 µM (active) in test [13]. The AC50 in test [14] was 30.1 µM (active); in [15], 29.9 µM (active); in test [16], 28.3 µM (active); in [17] it was 20 µM (active); in test [18], 20 µM (active).
Take `CC(=O)[O][Hg][c]1ccccc1`: the half-maximal activity concentration (AC50) in [2] is 487 nM (active); in test [3], 0.836 µM (active); in test [4], 0.279 µM (active); in test [5], 148 nM (active); in [6], 0.447 µM (active); in test [7], 0.464 µM (active). In addition, the half-maximal activity concentration (AC50) in test [8] is 0.148 µM (active); in test [9], 0.208 µM (active); in [10] it was 0.148 µM (active); in test [11], 0.511 µM (active); in [12], 0.183 µM (active); in test [13], 0.467 µM (active). In addition, the AC50 in test [14] is 0.148 µM (active); in test [15], 0.617 µM (active); in [16], 0.707 µM (active); in test [17] it was 0.148 µM (active); in [18], 0.146 µM (active). For the same molecule, the outcome in test [19] was inactive.
